Screening results (PubChem)
The list is not random: actives were taken first. Their share in the collection is about 1.2%.
Platelet DG rel = inhibitors of platelet dense granule secretion, primary screen, cell-based, MLPCN, human platelets. human platelet-rich plasma, SFLLRN dense granule ATP release, luminescence. inhibition, %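 (compounds screened at 7.5 µM in platelet-rich plasma)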. 0.22% of 300,000 active. AID 1663, 2009;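 active means mean replicate score, as percent of positive control, at or above 50; inconclusive means mean below 50 but at least one replicate at or above 50; inactive means mean and every replicate below 50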
NTR1 ag = agonists of human NTR1, primary screen, imaging, U2OS cells, beta-arrestin-GFP, high content; Neurotensin receptor type 1 (Homo sapiens), P30989; NTR1-U2OS beta-arrestin-GFP spot imaging, agonist mode; activation, % at 20 µM; 0.17% of 330,000 active; AID 493036, 2011;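 active means activation at or above 40% of the spot to cytoplasm intensity ratio, with at least 20 cells analyzed; inconclusive means wells under 20 cells, flagged as cytotoxic or low count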
GRK2 aptamer HTS = compounds blocking aptamer binding on GRK2 – biochemical, human GRK2, bead flow cytometry, HTS, primary screen | FAM-aptamer displacement from GRK2 | 0.59% of 330,000 active | inhibition of aptamer binding, % at 10 µM | AID 488847, 2010;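 active means inhibition of aptamer binding above 40%, roughly 3 SD of noise, on plates passing a quality check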;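 further: median bead fluorescence of bound FAM aptamer so fluorescent compounds give negative values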
Target sequence (P25098 whole entry, looked up): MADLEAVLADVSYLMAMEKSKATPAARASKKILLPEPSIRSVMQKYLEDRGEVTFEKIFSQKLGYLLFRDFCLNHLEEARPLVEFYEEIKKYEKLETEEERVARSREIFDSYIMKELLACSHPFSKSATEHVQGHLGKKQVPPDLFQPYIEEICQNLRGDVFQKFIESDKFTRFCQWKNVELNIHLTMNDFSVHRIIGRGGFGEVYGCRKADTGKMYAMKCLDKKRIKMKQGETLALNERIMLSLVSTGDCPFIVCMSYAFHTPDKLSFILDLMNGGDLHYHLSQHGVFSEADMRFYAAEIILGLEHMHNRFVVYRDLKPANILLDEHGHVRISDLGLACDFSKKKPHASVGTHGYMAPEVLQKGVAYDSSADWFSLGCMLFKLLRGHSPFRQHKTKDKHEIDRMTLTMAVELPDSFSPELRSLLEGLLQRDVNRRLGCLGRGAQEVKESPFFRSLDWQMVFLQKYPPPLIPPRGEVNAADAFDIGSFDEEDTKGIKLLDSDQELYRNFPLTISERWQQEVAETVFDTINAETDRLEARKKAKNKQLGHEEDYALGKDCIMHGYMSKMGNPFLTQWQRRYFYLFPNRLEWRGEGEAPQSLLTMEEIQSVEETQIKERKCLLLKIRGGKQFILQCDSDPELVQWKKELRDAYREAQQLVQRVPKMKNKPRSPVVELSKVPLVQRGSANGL
MIN6 prolif-1 = inducers of MIN6 beta-cell proliferation, primary screen, ATP luminescence, uHTS. MIN6 cells proliferation, ATPlite luminescence, 48 h; cells starved in 0.2% serum; 100% = growth in 10% serum. AID 2380, 2010. 0.29% of 330,000 active. proliferation, % at 10 µM;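 active means compounds whose signal lies at least 3.5 SD above the mean of all wells on their plate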
MIN6 prolif-2 = inducers of beta-cell proliferation in MIN6, confirmation, MIN6 cells, mouse. AID 463095, 2010. proliferation increase, % at 50 µM. 920 tested, under 10 active. ATPlite luminescence, 48 h; cells kept in 0.2% serum; scaled between 0.2% and 10% serum. shares compounds with MIN6 prolif-1;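 active means proliferation increase above 40% at any of the four tested concentrations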
Hits are given with their value; n = inactive; u = inconclusive; x = no result shown.

SMILES	Platelet DG rel	NTR1 ag	GRK2 aptamer HTS	MIN6 prolif-1	MIN6 prolif-2
Cc1nc(NC(=O)CSC2=NCCS2)sc1C(=O)N(C)C	n	n	n	n	x
CCN(C(=O)CSc1ncccn1)c1c(N)n(Cc2ccccc2)c(=O)[nH]c1=O	x	n	x	15.9	n
O=S(=O)(c1ccc(Cl)c2ccccc12)N1CCCC1	n	n	n	n	x
Cn1c(SCc2ccc(F)cc2)nnc1-c1ccccn1	n	n	n	n	x
COc1cc(/C=N/NC(=O)CCOc2ccccc2C)cc(Br)c1O	n	n	n	7.3	n
CN1CCN(c2nc(-c3ccncc3)nc3ccccc23)CC1	n	n	n	n	x
Cc1ccc(CSc2nnc(-c3ccccn3)n2C)cc1	n	n	n	7.1	n
CC1=C(C(=O)Nc2ccccc2)C(c2ccncc2)C(C#N)=C(SCC(=O)NC2CC2)N1 (configuration not stated)	n	n	n	8.3	n
O=C(c1ccc2c3c(cccc13)CC2)N1CCOCC1	n	n	n	5.3	n
COc1ccc(NC(=O)C2CCN(C(=O)Cc3ccccc3)CC2)cc1OC	n	n	n	n	x
O=C(O)Cc1cn(Cc2ccc(F)cc2)c2ccccc12	n	n	n	7.4	n
CS(=O)(=O)NCCNc1ccc(Cl)cc1[N+](=O)[O-]	n	n	n	7.7	n
CN(C(=O)CN1CCCCCC1)c1c(N)n(Cc2ccccc2)c(=O)[nH]c1=O	x	n	n	11.7	n
CN1C(=O)c2cccc3c(Br)ccc(c23)C1=O	n	n	x	n	x
Cc1nc(N)c(CC(Br)CBr)c(Cl)n1 (configuration not stated)	n	n	n	8.0	n
Oc1ccc(Cl)cc1N=Nc1ccccc1	n	n	n	n	x
Cc1ccccc1OCC(=O)Nn1c(COc2ccccc2)nc2ccccc2c1=O	n	n	n	n	x
CCN(CC)S(=O)(=O)c1ccc(OC(C)C)c(NC(=O)C2=COCCO2)c1	n	n	n	16	n
CCN(CC)CCP(=O)(c1ccccc1)c1ccccc1	n	n	n	4.6	n
COCCCNC(=O)CN(c1ccc(F)cc1)S(=O)(=O)c1ccc2c(c1)OCCO2	n	n	n	6.0	n
COc1ccc(CNC(=O)C2CCN(S(=O)(=O)c3ccc4c(c3)CC(C)N4C(=O)C3CC3)CC2)cc1 (configuration not stated)	n	n	n	n	x
COc1cccc(/C=N/n2c(C3CCCCC3)n[nH]c2=S)c1	x	n	n	6.9	n
O=C(CS(=O)(=O)c1ccc(Br)cc1)N1CCOCC1	n	n	n	11	n
O=C(CN1CCN(S(=O)(=O)c2ccccc2)CC1)Nc1ccc(Cl)c([N+](=O)[O-])c1	n	n	n	n	x
Cc1cnc(C(=O)OCC(=O)Nc2cc(-c3ccccc3)nn2-c2ccccc2)cn1	n	n	n	11.5	n
SMILES	Platelet DG rel	NTR1 ag	GRK2 aptamer HTS	MIN6 prolif-1	MIN6 prolif-2
Cc1ccsc1C(C(=O)NC(C)(C)C)N(Cc1ccco1)C(=O)c1csnn1 (configuration not stated)	n	n	n	10.2	n
CC(C)(C)OC(=O)C[C@H]1C/C=C\C[C@@H](CC(=O)N[C@H](CO)Cc2ccccc2)C(=O)NC[C@H](c2ccccc2)OC1=O	x	n	n	n	x
O=C(c1cc([N+](=O)[O-])ccc1N1CCOCC1)N1CCN(S(=O)(=O)c2ccc(F)cc2)CC1	n	n	n	11.4	n
COc1ccc(Cl)cc1C(=O)OCC(=O)Nc1sccc1C(N)=O	x	n	n	n	x
Fc1ccccc1Cc1noc(CN2CCC(OCc3cccnc3)CC2)n1	n	n	n	7.7	n
O=C(CSc1nnc(-c2ccccc2)c2ccccc12)NCCN1C(=O)CSC1=O	x	n	n	n	x
COc1ccc(-c2nnc(SCC(=O)NC3CCCC3)n2C)cc1	n	n	n	n	x
COc1ccc(NC(=O)CN(c2ccc(OC)cc2)S(=O)(=O)c2c(C)nn(C)c2C)cc1	n	n	n	n	x
O=[N+]([O-])c1ccc(N2CCCC2)cc1NC1CC1	n	n	n	11.3	n
CCOc1ccc(S(=O)(=O)N(CC)CC)cc1NC(=O)CSCc1c(C)noc1C	n	n	n	11	n
CCC(C)NC(=O)c1ccc(Cl)c(S(=O)(=O)Nc2ccccc2N2CCOCC2)c1 (configuration not stated)	x	n	n	n	x
CCOc1ncccc1C(=O)OC(C)C(=O)Nc1ccc(Cl)cn1 (configuration not stated)	x	n	x	13.5	n
CCCCCc1nc(N)c(C#N)c(-c2ccco2)c1CCCC	n	n	n	n	x
C/C(=N/Nc1ncc(C(F)(F)F)cc1Cl)c1ccncc1	n	n	n	7.8	n
CC(=O)Nc1ccc(Oc2cnccn2)cc1	n	n	n	0.0	n
COC(=O)CNC(=O)COC(=O)/C=C/c1ccc2ccccc2n1	n	n	n	10	n
COc1ccc(C2=Nn3c(nnc3-c3ccncc3)SC2)cc1	n	n	n	13.5	n
Cc1nn(-c2ccccc2)c(Cl)c1C(=O)NC1CCCCC1	n	n	n	n	x
CC(O)CNc1cc(N)c([N+](=O)[O-])cc1[N+](=O)[O-] (configuration not stated)	n	n	n	0.0	n
O=C(Cc1ccc(Cl)cc1Cl)NCc1cccnc1	n	n	n	n	x
CC(=O)NCCc1nc2cc(NC(=O)COc3ccc(C)cc3)ccc2n1C	n	n	n	9.2	n
C/C(=N\Nc1ncc(Cl)cc1Cl)c1ccc(C#N)cc1	n	n	n	n	x
C=CCOc1ccc(CNn2c(C)n[nH]c2=S)cc1OC	n	n	n	n	x
COc1ccc(-c2csc(NC(=O)CCN3C(=O)C4CC=CCC4C3=O)n2)cc1OC (configuration not stated)	n	n	n	12.7	n
CCOc1ccc(OCCC(=O)OCC(=O)NC2CCCC2)cc1	x	n	n	n	x
SMILES	Platelet DG rel	NTR1 ag	GRK2 aptamer HTS	MIN6 prolif-1	MIN6 prolif-2
CCOC(=O)C1(CCc2ccccc2)CCN(Cc2cnc(N(C)C)s2)CC1	n	n	n	n	x
CCOC(=O)C1CCN(C(=O)c2ccc(C)o2)CC1	x	n	n	9.3	n
C[C@@H]1CCCCCCCCC(=O)OCCN[C@H](C)CCCCCCCCC(=O)OCCN[C@H](C)CCCCCCCCC(=O)OCCN1	x	n	n	n	x
O=C(NCc1ccco1)C(c1cccs1)N(Cc1ccccc1)C(=O)Cn1nnc2ccccc21 (configuration not stated)	n	n	n	n	x
Cc1cc(C)nc(NS(=O)(=O)c2ccc(NC(=O)CCN3C(=O)c4ccccc4C3=O)cc2)n1	n	n	n	8.2	n
Cc1ccc(NS(=O)(=O)c2cccc3nsnc23)cc1[N+](=O)[O-]	n	n	n	n	x
CCOC(=O)C1CCN(C(=O)CCC2CCCC2)CC1	n	n	n	6.1	n
CC(C)(CN1CCc2ccccc2C1)NS(=O)(=O)c1ccccc1	n	n	n	7.7	n
CCNc1nc(N)c(C(=C(C#N)C#N)c2ccccc2)s1	n	n	n	7.3	n
